Screens deposited in PubChem BioAssay by several laboratories.
An excerpt weighted towards active compounds, which were near 2.4% of everything screened.
APOBEC3G inh = inhibitors of human APOBEC3G DNA deaminase | AID 493012 | inhibition, % at 20 µM | recombinant A3G, ssDNA deamination FAM/TAMRA fluorescence | 330,000 compounds, 0.28% hits;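 active = inhibition of at least 40% at 20 µM, with no more than 30% in the related APOBEC3A deaminase screen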;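 note: plate controls were DMSO wells with A3G for no effect and wells lacking A3G enzyme for full effect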
Target sequence (Q9HC16 whole entry, looked up): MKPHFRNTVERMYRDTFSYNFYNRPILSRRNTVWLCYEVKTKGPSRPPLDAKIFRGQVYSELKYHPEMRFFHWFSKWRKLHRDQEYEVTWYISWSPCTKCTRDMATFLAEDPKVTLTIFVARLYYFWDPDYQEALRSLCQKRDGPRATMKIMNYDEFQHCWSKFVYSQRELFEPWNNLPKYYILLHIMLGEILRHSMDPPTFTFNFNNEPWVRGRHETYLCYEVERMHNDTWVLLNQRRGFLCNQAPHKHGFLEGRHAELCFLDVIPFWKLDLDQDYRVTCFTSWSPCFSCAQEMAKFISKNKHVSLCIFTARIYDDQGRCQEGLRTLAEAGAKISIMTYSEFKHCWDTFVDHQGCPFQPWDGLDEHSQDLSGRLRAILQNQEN
A3A deaminase = blocks human APOBEC3A ssDNA deamination. P31941. recombinant A3A, FAM/TAMRA ssDNA deamination fluorescence. inhibition, % at 20 µM. 330,000 compounds, 0.41% hits;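 active = at least 40% inhibition at 20 µM here, with at most 30% in a related deaminase screen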;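 note: plate controls were A3A with DMSO for no effect and wells lacking A3A enzyme for full effect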
Target sequence (P31941 whole entry, looked up): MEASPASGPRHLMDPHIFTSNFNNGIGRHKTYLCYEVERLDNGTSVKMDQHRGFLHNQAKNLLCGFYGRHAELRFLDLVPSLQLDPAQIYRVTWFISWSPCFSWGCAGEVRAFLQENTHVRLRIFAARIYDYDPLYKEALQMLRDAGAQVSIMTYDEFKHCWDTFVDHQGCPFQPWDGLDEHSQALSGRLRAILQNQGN
PfGluPho inh = PfG6PD (Plasmodium falciparum) enzyme inhibition | PfGluPho enzyme, NADPH resazurin-diaphorase fluorescence | inhibition, % at 20 µM | 350,000 compounds, 0.78% hits | AID 504690;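 active = inhibition reaching at least a set limit at 20 µM in the primary screen, cut at about 59% in these data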;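 note: 0% = DMSO wells with substrate and 100% = DMSO wells lacking glucose-6-phosphate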
Yeast superoxide = lowers age-related superoxide in aged yeast cells; S. cerevisiae aged cells, superoxide DHE fluorescence; stronger effect = lower value; superoxide response (% of plate mean), % at 10 µM; 330,000 compounds, 0.18% hits; AID 2690;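 active = superoxide response under a set limit, about three screen SD below normal, cut at about 65% in these data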;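 note: yeast aged for seven days with compound at 30 °C before DHE staining; 100% = average MFI of all compound-treated wells on the plate with controls excluded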
M18AAP inhibitor = PfM18AAP enzyme inhibition. recombinant PfM18AAP, H-Glu-NHMec fluorogenic cleavage. inhibition, % at 7.35 µM. 290,000 compounds, 1.2% hits. AID 1822;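 active = inhibition above the campaign mean inhibition over all tested compounds plus 3 SD, cut at about 28% in these data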;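 note: 0% = plate median of test compound wells and 100% = 2 mM ZnCl2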
Starred values were filed as active, the others as inactive; x = no result shown.

SMILES	APOBEC3G inh	A3A deaminase	PfGluPho inh	Yeast superoxide	M18AAP inhibitor
O=C(NNS(=O)(=O)c1ccc(Br)cc1)c1csnn1	-6	-4	-11	x	30*
CCN(CC)C(=O)CSc1ncnc2sccc12	-5	-1	-15	119	6
O=C1CC(=O)c2c1cccc2[N+](=O)[O-]	x	x	x	x	34*
CC(OC(=O)c1ccc(Cl)c(S(=O)(=O)N2CCOCC2)c1)C(=O)Nc1ccc(S(N)(=O)=O)cc1 (stereo unspecified)	-8	0	1	102	x
COc1ccc(N2C(=O)CC(Sc3nc(C)c4c(n3)CCCC4)C2=O)cc1 (stereo unspecified)	-8	0	-12	95	-11
O=C(CCN1CCOCC1)NNC(=S)NC(=O)c1ccc(Br)cc1	1	0	-11	107	30*
O=C1C([N+](=O)[O-])=C(O)c2cccc3cccc1c23	x	x	x	91	32*
Cc1ccc(NC(=S)NN2CCN(C)CC2)c(C)c1	-4	-4	-6	104	2
Cc1cc(/C=N/n2cnnc2)c(C)n1-c1cccc(Cl)c1	4	0	12	88	29*
CCn1c(SCC(=O)N2CCN(c3ccc(F)cc3)CC2)nc2ccccc2c1=O	0	3	-3	91	-2
CN(CC(=O)Nn1cnnc1)S(=O)(=O)c1ccc(Br)cc1	-7	-1	-13	70	30*
Cc1cccc(C)c1OCc1nnc(SCC(=O)Nc2nccs2)o1	-5	1	-17	107	28*
OCC(CO)(CO)N=Cc1cc(Br)ccc1O	-4	2	-13	98	1
CCOC(=O)/C=C(\C)Sc1cc(O)c2ccccc2c1O	x	x	108*	x	-4
C/C(CCC(C)C)=N\NC(=S)Nc1cc(S(=O)(=O)N2CCOCC2)ccc1N1CCOCC1	-3	2	16	105	28*
CCOC(=O)C1C(c2ccc(O)c(O)c2)NC(=S)NC1(O)C(F)(F)F (stereo unspecified)	-3	1	-1	103	65*
CCCCNC(=O)Nc1ncn[nH]1	-6	-2	-1	73	29*
Cc1cc2c(C)nc(N/N=C/c3ccc([N+](=O)[O-])cc3)nc2o1	x	x	-7	117	30*
CCn1nnnc1SCC(=O)N1CCN(c2ccccc2)CC1	0	-1	-4	117	4
CCOC(=O)c1cnc(SC2CC(=O)N(c3cccc(OC)c3)C2=O)nc1N (stereo unspecified)	-4	-2	-19	101	29*
NC(=S)N=Nc1c(O)cc(O)c2[nH]c(=O)ccc12	x	x	93*	x	x
C[C@@]12C(=O)OC(=O)[C@]1(C)C1CCC2O1	-1	-2	-6	51*	x
O=c1c(O[C@@H]2O[C@H](CO)[C@@H](O)[C@H](O)[C@H]2O)c(-c2ccc(O)c(O)c2)oc2cc(O)cc(O)c12	2	2	x	x	68*
NC(=O)c1nn(Cc2ccccc2)c(=O)c2ccccc12	-5	-4	-14	110	3
O=C(COC(=O)c1ccc2ncsc2c1)NC(=O)c1ccccc1	-5	3	-2	126	31*
SMILES	APOBEC3G inh	A3A deaminase	PfGluPho inh	Yeast superoxide	M18AAP inhibitor
O=C(COC(=O)COc1cccc(Br)c1)Nc1ccc(F)cc1F	-6	-2	-13	122	x
CC(=O)Nc1ccc(NC(=O)C(C)Sc2nnc(-c3cccs3)o2)cc1 (stereo unspecified)	-7	-1	2	95	-12
C=CCN1C(=O)C2(NNc3ccccc3O2)c2ccccc21 (stereo unspecified)	-6	1	5	92	31*
CCN(CC)c1ccc(N=Nc2ncn[nH]2)cc1	-1	-3	29	85	30*
Cc1ccc2c(c1)N=C(c1ccc(Cl)cc1)CO2	-9	-1	1	105	29*
NC(=O)NCCC1=CCCCC1	-5	0	3	104	3
CN1CC(=O)Nc2ccccc2C1=O	3	-2	-1	105	-4
COc1ccc(CN2CCN(C(=O)c3cccs3)CC2)cc1Br	-3	-2	-16	91	29*
CCOC(=O)CN1C(=O)N[C@@H](c2cccs2)C(C(=O)OC)=C1C	3	1	-9	99	x
O=S(=O)(Nc1cc2nc3ccccc3nc2n1Cc1ccccc1)c1ccc(Cl)cc1	x	x	10	120	28*
CN(Cc1ccc(Cl)s1)C(=O)CCl	-10	-1	-9	84	20
N=C1c2ccccc2CN1NC(=O)CC12CC3CC(CC(C3)C1)C2	-3	2	-5	56*	4
Nc1nnc(CC(=O)N/N=C/c2ccc(-c3ccc(F)cc3)o2)s1	2	3	1	122	12
CCOC(=O)C1CCCN(C(=O)Cn2c(=O)c3cccn3c3cccnc32)C1 (stereo unspecified)	-7	-2	6	117	1
COc1cc(C2C(C(=O)c3ccc(C)o3)=C(O)C(=O)N2c2cc(C)on2)ccc1O (stereo unspecified)	-5	-4	-31	96	28*
Cc1ccccc1NC(=O)CCN1CCc2ccccc2C1	-4	-6	-5	103	2
C[C@@H]1CN([C@@H](C)CO)C(=O)CCCn2nncc2CO[C@H]1CN(C)C(=O)Nc1cccc(Oc2ccccn2)c1	x	x	2	x	x
CC(C)COc1ccc(CNC(=S)Nc2ccccc2)cc1Cl	-8	-2	18	88	4
CCOC(=O)C1=C(C)Nc2ncnn2C1c1cccnc1 (stereo unspecified)	-5	-3	-8	99	-11
COc1ccc(/C=C(\C#N)C(=O)Nc2cccc3ncccc23)cc1OC	-1	0	24	102	8
Oc1ccc(N=Cc2ccc(-c3cccs3)s2)cc1	7	2	72*	131	11
O=C(Nc1ccccc1C(=O)N1CCN(Cc2ccccc2)CC1)c1ccccc1	-8	0	-2	92	-4
O=C(Nc1ccc(Cl)cc1)c1cccs1	-5	-4	17	102	7
CC(C)NCC(O)c1ccc(NS(C)(=O)=O)cc1 (stereo unspecified)	3	1	-13	95	1
Cc1ccc(C)c(C(=O)OCC(=O)Nc2cccc(S(=O)(=O)N3CCCCC3)c2)c1	-6	-4	1	133	x
SMILES	APOBEC3G inh	A3A deaminase	PfGluPho inh	Yeast superoxide	M18AAP inhibitor
NS(=O)(=O)c1ccc(N=Nc2c(=O)[nH]n3c(=O)c4c([nH]c23)CCCC4)cc1	-4	2	26	106	48*
O=C(Oc1ccc[nH]c1=O)c1cc([N+](=O)[O-])cc([N+](=O)[O-])c1	10	4	2	118	30*
CCOc1cccnc1Sc1ccccc1	-2	-1	-3	69	x
OC(COCc1ccccc1)COCc1ccccc1	x	x	-11	x	x
Fc1ccccc1Nc1nc2c(s1)CCc1ccccc1-2	x	x	x	x	42*
COc1cccc(CN2CC(C(=O)N(C)CCCC3CCCC3)CCC2=O)c1 (stereo unspecified)	-8	-5	-6	124	3
